Source: PubChem BioAssay AID1159580 (chemical genetic matrix, 2015)
Among all 5,500 compounds or so, about 2,000 (36%) were called active. Roughly 18% stayed inconclusive and do not appear here. No stated cut-off is given here; in the data, active means normalized growth mostly below about 0.91 (no sharp cut-off); inconclusive means no clear call, values can overlap the other calls; inactive means mostly above about 0.92. Some of the results follow.

Assay: chemical genetic growth profiling, strain panel (AID 1159580);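 further: tested at 20 µM; growth read once vehicle control cultures reached saturation at 30 °C; 1 = growth at the plate median or of vehicle wells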
Conditions: growth OD

Measured: normalized growth

C=C1c2cccc(O)c2C(O)=C2C(=O)[C@]3(O)C(O)=C(C(N)=O)C(=O)[C@@H](N(C)C)[C@@H]3[C@@H](O)[C@H]12
inactive: S. cerevisiae deletion strains, locus YJR075W, strain HOC1, stronger effect = lower value 0.992 | S. cerevisiae deletion strains, locus YKL009W, strain mrt4, stronger effect = lower value 1.03 | S. cerevisiae deletion strains, locus YKL068W, stronger effect = lower value 0.989 | S. cerevisiae deletion strains, locus YKL085W, strain MDH1 (second series), stronger effect = lower value 0.978 | S. cerevisiae deletion strains, locus YKL085W, strain MDH1, stronger effect = lower value 0.978 | S. cerevisiae deletion strains, locus YKL160W, strain elf1, stronger effect = lower value 1.02 | S. cerevisiae deletion strains, locus YKL190W, strain CNB1, stronger effect = lower value 0.992 | S. cerevisiae deletion strains, locus YKR001C, strain vps1, stronger effect = lower value 0.961 | S. cerevisiae deletion strains, locus YKR026C, strain gcn3, stronger effect = lower value 0.994 | S. cerevisiae deletion strains, locus YLL001W, strain dnm1, stronger effect = lower value 1.01 | S. cerevisiae deletion strains, locus YLL026W, stronger effect = lower value 1.02 | S. cerevisiae deletion strains, locus YLL041C, strain sdh2, stronger effect = lower value 1.02 | S. cerevisiae deletion strains, locus YLR027C, strain aat2, stronger effect = lower value 1.01 | S. cerevisiae deletion strains, locus YLR039C, strain RIC1, stronger effect = lower value 0.94 | S. cerevisiae deletion strains, locus YLR058C, strain SHM2, stronger effect = lower value 0.975 | S. cerevisiae deletion strains, locus YLR102C, strain apc9, stronger effect = lower value 1 | S. cerevisiae deletion strains, locus YLR113W, strain HOG1, stronger effect = lower value 0.986 | S. cerevisiae deletion strains, locus YLR221C, strain rsa3, stronger effect = lower value 0.996 | S. cerevisiae deletion strains, locus YLR258W, strain gsy2, stronger effect = lower value 1 | S. cerevisiae deletion strains, locus YLR262C, strain YPT6 (second series), stronger effect = lower value 1.01 | S. cerevisiae deletion strains, locus YLR262C, strain YPT6, stronger effect = lower value 0.967 | S. cerevisiae deletion strains, locus YLR268W, strain sec22, stronger effect = lower value 0.905 | S. cerevisiae deletion strains, locus YLR320W, strain mms22, stronger effect = lower value 1.01 | S. cerevisiae deletion strains, locus YLR330W, strain CHS5, stronger effect = lower value 0.969 | S. cerevisiae deletion strains, locus YLR342W, strain FKS1 (second series), stronger effect = lower value 0.979 | S. cerevisiae deletion strains, locus YLR342W, strain FKS1, stronger effect = lower value 1.01 | S. cerevisiae deletion strains, locus YLR357W, strain rsc2, stronger effect = lower value 1.01 | S. cerevisiae deletion strains, locus YLR370C, strain arc18, stronger effect = lower value 1.02 | S. cerevisiae deletion strains, locus YLR371W, strain rom2, stronger effect = lower value 0.991 | S. cerevisiae deletion strains, locus YLR384C, strain iki3, stronger effect = lower value 1.03 | S. cerevisiae deletion strains, locus YLR418C, strain cdc73, stronger effect = lower value 0.972 | S. cerevisiae deletion strains, locus YML016C, strain PPZ1, stronger effect = lower value 0.979 | S. cerevisiae deletion strains, locus YML032C, strain rad52, stronger effect = lower value 0.959 | S. cerevisiae deletion strains, locus YML120C, strain ndi1, stronger effect = lower value 1.01 | S. cerevisiae deletion strains, locus YML124C, strain tub3, stronger effect = lower value 0.991 | S. cerevisiae deletion strains, locus YMR058W, strain fet3, stronger effect = lower value 0.986 | S. cerevisiae deletion strains, locus YMR078C, strain ctf18, stronger effect = lower value 1 | S. cerevisiae deletion strains, locus YMR125W, strain sto1, stronger effect = lower value 0.998 | S. cerevisiae deletion strains, locus YMR129W, stronger effect = lower value 0.998 | S. cerevisiae deletion strains, locus YMR205C, strain PFK2, stronger effect = lower value 1.02 | S. cerevisiae deletion strains, locus YMR223W, strain ubp8, stronger effect = lower value 0.992 | S. cerevisiae deletion strains, locus YMR231W, strain pep5, stronger effect = lower value 1.01 | S. cerevisiae deletion strains, locus YMR263W, strain SAP30, stronger effect = lower value 0.976 | S. cerevisiae deletion strains, locus YMR307W, strain GAS1, stronger effect = lower value 1.02 | S. cerevisiae deletion strains, locus YNL067W, strain RPL9B, stronger effect = lower value 0.95 | S. cerevisiae deletion strains, locus YNL071W, strain lat1, stronger effect = lower value 1.03 | S. cerevisiae deletion strains, locus YNL128W, strain TEP1, stronger effect = lower value 0.976 | S. cerevisiae deletion strains, locus YNL153C, strain GIM3, stronger effect = lower value 0.925 | S. cerevisiae deletion strains, locus YNL183C, strain NPR1, stronger effect = lower value 0.922 | S. cerevisiae deletion strains, locus YNL209W, strain ssb2, stronger effect = lower value 1.01 | S. cerevisiae deletion strains, locus YNL233W, strain BNI4, stronger effect = lower value 0.965 | S. cerevisiae deletion strains, locus YNL248C, strain rpa49, stronger effect = lower value 1.06 | S. cerevisiae deletion strains, locus YNL250W, strain rad50, stronger effect = lower value 0.987 | S. cerevisiae deletion strains, locus YNL271C, strain bni1, stronger effect = lower value 0.954 | S. cerevisiae deletion strains, locus YNL298W, strain CLA4, stronger effect = lower value 0.981 | S. cerevisiae deletion strains, locus YNL307C, strain MCK1, stronger effect = lower value 1 | S. cerevisiae deletion strains, locus YNL322C, strain KRE1 (second series), stronger effect = lower value 1.01 | S. cerevisiae deletion strains, locus YNL322C, strain KRE1, stronger effect = lower value 0.991 | S. cerevisiae deletion strains, locus YNR049C, strain mso1, stronger effect = lower value 1.04 | S. cerevisiae deletion strains, locus YNR052C, strain pop2, stronger effect = lower value 0.982 | S. cerevisiae deletion strains, locus YOL006C, strain TOP1, stronger effect = lower value 0.891 | S. cerevisiae deletion strains, locus YOL012C, strain htz1 0.75 | S. cerevisiae deletion strains, locus YOL147C, strain pex11, stronger effect = lower value 0.995 | S. cerevisiae deletion strains, locus YOR001W, strain rrp6, stronger effect = lower value 1.04 | S. cerevisiae deletion strains, locus YOR061W, strain CKA2, stronger effect = lower value 0.979 | S. cerevisiae deletion strains, locus YOR069W, strain VPS5, stronger effect = lower value 1 | S. cerevisiae deletion strains, locus YOR070C, strain gyp1, stronger effect = lower value 1 | S. cerevisiae deletion strains, locus YOR080W, strain dia2, stronger effect = lower value 1.02 | S. cerevisiae deletion strains, locus YOR083W, strain WHI5, stronger effect = lower value 1.01 | S. cerevisiae deletion strains, locus YOR106W, strain vam3, stronger effect = lower value 1.01 | S. cerevisiae deletion strains, locus YOR136W, strain idh2, stronger effect = lower value 1 | S. cerevisiae deletion strains, locus YOR144C, strain elg1, stronger effect = lower value 1 | S. cerevisiae deletion strains, locus YOR184W, strain ser1, stronger effect = lower value 0.98 | S. cerevisiae deletion strains, locus YOR231W, strain MKK1, stronger effect = lower value 0.964 | S. cerevisiae deletion strains, locus YOR265W, strain rbl2, stronger effect = lower value 1.01 | S. cerevisiae deletion strains, locus YOR270C, strain vph1, stronger effect = lower value 1 | S. cerevisiae deletion strains, locus YOR290C, strain snf2, stronger effect = lower value 0.998 | S. cerevisiae deletion strains, locus YOR316C, strain cot1, stronger effect = lower value 0.988 | S. cerevisiae deletion strains, locus YPL051W, strain arl3, stronger effect = lower value 1 | S. cerevisiae deletion strains, locus YPL055C, strain LGE1, stronger effect = lower value 0.951 | S. cerevisiae deletion strains, locus YPL078C, strain atp4, stronger effect = lower value 1.03 | S. cerevisiae deletion strains, locus YPL106C, strain sse1, stronger effect = lower value 0.995 | S. cerevisiae deletion strains, locus YPL240C, strain hsp82, stronger effect = lower value 1.01 | S. cerevisiae deletion strains, locus YPL241C, strain CIN2, stronger effect = lower value 0.998 | S. cerevisiae deletion strains, locus YPL256C, strain CLN2, stronger effect = lower value 0.964 | S. cerevisiae deletion strains, locus YPR119W, strain clb2, stronger effect = lower value 0.994 | S. cerevisiae deletion strains, locus YPR141C, strain kar3, stronger effect = lower value 0.981 | S. cerevisiae deletion strains, locus YPR163C, strain tif3, stronger effect = lower value 0.992 | S. cerevisiae deletion strains, locus YPR167C, strain met16, stronger effect = lower value 0.983 | S. cerevisiae deletion strains, strain wtn01, stronger effect = lower value 0.932 | S. cerevisiae strains, strain wild type, stronger effect = lower value 0.969
